This is an account of results in publication PMC4552634, “A New Set of Chemical Starting Points with Plasmodium falciparum Transmission-Blocking Potential for Antimalarial Drug Discovery” (PLoS ONE, 2015).

About 3,200 (25%) of roughly 13,000 compounds showed an effect of 50% or more. Some of the results follow.

This test concerns P. falciparum stage V gametocytes. Also noted: BacTiter-Glo ATP luminescence viability of purified stage V gametocytes in 384-well plates, per cent inhibition versus DMSO. Particulars: 48 h, 5 µM; inhibitor.
The term % Inhibition denotes the relative decrease from the control value, in per cent. Turning to `COc1ccc(Cn2c(N3CCN(S(=O)(=O)c4ccc(OC)cc4)CC3)nc3c2c(=O)n(CC2CC2)c(=O)n3CC2CC2)cc1` [TCMDC-138935], the “% Inhibition” value is -17.86%.
As for `CN1CCC(NCCS(=O)(=O)c2cccc(Nc3ccc(-c4cccc(F)c4)cn3)c2)CC1` [TCMDC-134370], the “% Inhibition” value is reported as 8.325%.
`COc1ccc(CCc2ccc(-c3c(C)[nH]c(C)c(Cl)c3=O)cc2)cc1` [TCMDC-135654]: the “% Inhibition” value was determined as 77.1%.
`Cc1ccnc(NC(c2cccc(Cl)c2Cl)c2ccc3cccnc3c2O)c1` (stereo not shown) [TCMDC-123997]: the “% Inhibition” value amounted to 94.28%.
In the case of `c1cc(-c2ccc(CN3CCCCC3)cc2)cc(-c2nc3ccccc3[nH]2)c1` [TCMDC-133917] it was -5.733%; in that of `COc1ccccc1CN1CCC(CNC(=O)c2cc(-c3ccc(N(C)C)cc3)cs2)C1.O=C(O)C(F)(F)F` (stereo not drawn) [TCMDC-134451], 95.05%; in that of `CCC1(CC)CN(c2ccccc2)c2ccc(O)cc2S(=O)(=O)C1CC(C)C` (stereo not shown) [TCMDC-137217], -89.07%.
For `O=C(/C=C/c1ccc(Cl)c(Cl)c1)NCCCCCN1CCC(c2cn[nH]c2-c2ccccc2)CC1` [TCMDC-139493], the “% Inhibition” value is recorded as -12.94%.
As for `COc1ccc(Cl)cc1N1CCN(CCCNC(=O)c2ccc(-c3nc4ccncc4[nH]3)c(Br)c2)CC1` [TCMDC-140145], the “% Inhibition” value is -23.34%.
With `OCC1CCCCN1Cc1cccc(-c2cccc(-c3nc4ccccc4[nH]3)c2)c1` (stereo not drawn) [TCMDC-133835], the “% Inhibition” value is listed as -3.731%.
Regarding `Cc1cc(N[C@@H](Cc2ccccc2)C(=O)Nc2ccccc2)nc(NCCc2ccccn2)n1` [TCMDC-134749], the “% Inhibition” value is reported as 53.15%.
In the case of `NC(N)=NC(=O)Nc1cc(Cl)c(F)c(Cl)c1` [TCMDC-137512] it was -14.8%; in that of `CCC(C)(CC)C(=O)n1ncc2c3c(N)nc(N)nc3ccc21` [TCMDC-137335], -46.13%.
Consider `COc1ccc2c(=O)c(I)c(C)[nH]c2c1` [TCMDC-138141], for which the “% Inhibition” value amounted to 64.56%.
In the case of `CC(C)C(C(=O)n1ncc2c3c(N)nc(N)nc3ccc21)C(C)C` [TCMDC-137333], the “% Inhibition” value is -35.38%.
In the case of `CC1(C)N=C(N)N=C(N)N1OCCc1ccc(N)cc1` [TCMDC-131632], the “% Inhibition” value is listed as 14.77%.
As for `CC(=O)Nc1ccc(C(=O)Nc2cccc(-c3ccc(-c4nc5ccccc5[nH]4)s3)c2)cn1` [TCMDC-136821], the figure is 24.61%; as for `CC(C)(C)c1ccc2nc(-c3ccc(/C=C/C(=O)NCc4ccc(Cl)c(Cl)c4)cc3)[nH]c2c1` [TCMDC-140457], 61.32%.
For `COc1ccc(Nc2nc(C)cc(NCc3ccc(-c4c(C)noc4C)cc3)n2)cc1` [TCMDC-134024], the “% Inhibition” value is given as -1.002%.
Consider `Cc1cc(N[C@@H](Cc2ccccc2)C(=O)NCc2cccc(F)c2)nc(NCc2ccccc2C)n1` [TCMDC-134903], for which the “% Inhibition” value is listed as -28.89%.
In the case of `NC(=O)c1ccc(NC(=O)CN(Cc2ccc(Cl)cc2)S(=O)(=O)c2ccccc2)cc1` [TCMDC-124454], the “% Inhibition” value was 35.94%.
On to `COc1cccc(CCNC(C)Cc2ccc(OCCCCOc3ccccc3)cc2)c1` (stereo not shown) [TCMDC-140020], for which the “% Inhibition” value came to 127.9%.
As for `NC(=NCCc1ccc(Cl)cc1)c1ccc(Cl)c(Cl)c1` [TCMDC-137459], the “% Inhibition” value was -9.34%.
In the case of `COc1ccc(N2C(N)=NC(N)=NC2(C)C)cc1OC` [TCMDC-124282] it was 18.93%; in that of `c1ccc(-c2csc(Nc3nc4cc5c(cc4s3)OCO5)n2)nc1` [TCMDC-124550], 41.05%; in that of `OCCN1CCN(c2nc(Nc3cccc(F)c3)c3cnn(-c4ccccc4)c3n2)CC1` [TCMDC-124948], 87.2%.
Consider `O=C(N[C@@H](CC1CCCCC1)C(=O)NC1CCCCC1)c1ccc(O)c(-c2cccc(C(F)(F)F)c2)c1` [TCMDC-140810], for which the “% Inhibition” value is reported as 6.892%.
`CCC1CN2CCc3c([nH]c4ccccc34)C2CC1CC1=NCCc2c1[nH]c1ccccc21` (stereo not drawn) [TCMDC-141998]: the “% Inhibition” value is reported as 9.363%.
Turning to `CN(C)C(=O)c1ccc(CN(Cc2ccc3c(c2)OCCO3)Cc2ccc3c(c2)OCO3)cc1` [TCMDC-136612], the “% Inhibition” value was -1.47%.
On to `COc1ccc(OC)c(-c2ccc(O)c(CNCC(C)c3ccccc3)c2)c1` (stereo not shown) [TCMDC-124647], for which the “% Inhibition” value is 7.623%.
Turning to `CCc1ccc(NC(=O)N(CCCn2ccnc2)Cc2csc(-c3ccc(CNCc4ccccc4)cc3)n2)cc1` [TCMDC-141797], the “% Inhibition” value is given as 5.722%.
With `Cc1cc(F)ccc1-c1nc(Nc2ccncc2)c2ccn(C)c2n1` [TCMDC-141231], the “% Inhibition” value was -13.59%.
In the case of `O=C(Nc1ccccc1)N1CCC(CN2CCOC(c3ccccc3)(c3ccccc3)C2)CC1` [TCMDC-136344], the “% Inhibition” value is 40.09%.
For `CCCn1cnc2cc(C(=O)Nc3ccc(-c4cccc(CN(C)C)c4)cc3)ccc2c1=O` [TCMDC-132363], the “% Inhibition” value is 8.061%.
With `COc1cc(C(C)C)nc2ccc(NC(=O)c3ccc(C(=O)Nc4ccc5nc(C(C)C)cc(OC)c5c4)cc3)cc12` [TCMDC-140150], the “% Inhibition” value is 33.52%.
As for `Cc1cc(O)c2c3c1C(=O)C=C1C3c3c(c(O)cc(O)c3C(=O)C1(C)C)C2=O` (stereo not shown) [TCMDC-132049], the figure is 13.87%.
In the case of `Cc1cnc(N2CCN(CCCN3CCCC3)CC2)nc1Oc1ccc(-n2ccnc2)cc1` [TCMDC-132207], the “% Inhibition” value is 28.92%.
As to `Cc1noc(-c2ccccc2)c1NC(=O)N1CCN(CCCCCCNC(=O)/C=C/c2ccc(Cl)c(Cl)c2)CC1` [TCMDC-135892], the “% Inhibition” value came to 75.05%.
On to `Cc1cccc2nc(-c3ccc(-c4ccc(CNCc5ccc(CN)cc5)cc4)s3)[nH]c12` [TCMDC-132809], for which the “% Inhibition” value is 97.61%.
Turning to `O=C(NCCCCN1CCC(c2c[nH]c3ccc(-c4ccccc4)cc23)CC1)c1ccc(-c2ccccc2)cc1` [TCMDC-139064], the “% Inhibition” value was 108.8%.
Consider `CCc1ccccc1N1CCN(CCCC(=O)c2ccc(NC(=O)c3cc(Cl)cc(Cl)c3)cc2)CC1` [TCMDC-138229], for which the “% Inhibition” value is -19.19%.
Turning to `CN1CCCN(Cc2ccc(-c3ccc(NC(=O)c4cccc(Cl)c4)cc3)cc2)CC1` [TCMDC-132591], the “% Inhibition” value is on record as 42.97%.
For `COc1cc(NC(=O)c2c(-c3c(F)cccc3Cl)noc2C)c(OC)cc1Cl` [TCMDC-123635], the “% Inhibition” value is listed as 20.08%.
Take `CCn1cc2c3c(cc(C(=O)N[C@@H](Cc4ccccc4)[C@H](O)CNC4CCOCC4)cc31)N(C)S(=O)(=O)CC2` [TCMDC-135785]: the “% Inhibition” value is listed as -5.565%.
As to `COc1cc(NC(=O)c2ccc3oc4ccccc4c3c2)ccc1OCCN1CCCCC1` [TCMDC-140701], the “% Inhibition” value was -7.89%.
With `Cc1cc(N2CCC(C)CC2)nc2cc(O)ccc12` [TCMDC-124413], the “% Inhibition” value is -4.047%.
Turning to `COc1ccc2nc(Nc3nc4ccncc4[nH]3)sc2c1` [TCMDC-131950], the “% Inhibition” value stood at 20.19%.
For the compound `Cc1ccccc1Cn1ccc2c3c(N)nc(N)nc3ccc21` [TCMDC-137812], the “% Inhibition” value worked out at 70.17%.
In the case of `CCn1c(C2CCN(CCC3CCN(C(=O)/C=C/c4ccc(Cl)c(Cl)c4)CC3)CC2)nc2ccccc21` [TCMDC-140221] it was -5.757%; in that of `Cc1cc(NCCC(=O)Nc2ccccc2)nc(NCCc2cccnc2)n1` [TCMDC-134880], 47.41%; in that of `CS(=O)(=O)CCNCc1cccc(-c2ccc3c(Nc4ccc(Oc5cccnc5)cc4)ccnc3c2)c1` [TCMDC-138488], -52.67%.
With `COc1cccc(C(=O)NCc2cccs2)c1OCc1ccccc1` [TCMDC-141234], the “% Inhibition” value was found to be 8.01%.
